Measured values: PubChem BioAssay (Tox21)
Several values for one entry are separate records, joined by “and”; a condition that tells them apart may be missing. Identical values can stand only once. Inconclusive results are not listed. Activity calls are given as the source filed them. Unless noted, calls follow the shape of the full dose curve.

What was measured:
[1] = Nuclear factor erythroid 2-related factor 2/antioxidant responsive element (Nrf2/ARE) small molecule agonists: luciferase reporter gene qHTS assay in human keratinocytes (AID 1919969); also: nearly all actives have a fitted effect of over 35% in size; also: potency is read from the fitted curve at half-maximal effect
[2] = biological target: Gonadotropin-releasing hormone receptor (Homo sapiens) (UniProt P30968); test: Human gonadotropin-releasing hormone receptor (GnRHR) small molecule agonists, calcium flux assay in GnRHR-HEK293 cells (AID 1920063); also: nearly all actives have a fitted effect of over 35% in size; also: potency is read from the fitted curve at half-maximal effect
In short: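 Calcium flux, agonist mode, human GnRHR stably integrated in HEK293; dye 1 h at 37 C before compound; Ex/Em=480/540 kinetic read, 3 min; 15 concentrations, triplicate.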

[3] = biological target: KiSS-1 receptor (Homo sapiens) (UniProt Q969F8); test: Human kisspeptin (KISS1R) small molecule agonists, calcium flux assay in KISS1R-HEK293 cells (AID 1920064; active = well fitted activation curve with a large enough effect in the repeat runs; also: potency is read from the fitted curve at half-maximal effect)
In short: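 Triplicate 15-concentration series were applied to dye-loaded human KISS1R HEK293 cells, and agonist-evoked calcium fluorescence was captured for 3 min.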

[4] = G protein-coupled receptor (GPCR) small molecule agonists, calcium flux assay: HEK293 wild type cell line counter screen (AID 1920065); also: potency is read from the fitted curve at half-maximal effect
In short: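 Non-specific calcium responders were flagged by adding DMSO-dissolved compounds to dye-loaded cells and reading 480/540 nm fluorescence each second for 3 min; ATP served as positive control.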

[5] = p53 small molecule agonists, cell-based qHTS assay with human liver microsomes: qHTS cell viability counter screen (AID 1963579); also: nearly all actives have a fitted effect of over 45% in size
In short: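 Cells carrying the p53 response-element beta-lactamase reporter are treated for 16 h at 37 C with test compounds in the presence of human liver microsomes and NADPH (both 0.5 mg/mL final); ATP-based CellTiter-Glo luminescence then reports viability.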

[6] = p53 small molecule agonists, cell-based qHTS assay with rat liver microsomes: qHTS cell viability counter screen (AID 1963580); also: nearly all actives have a fitted effect of over 45% in size
In short: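 After the beta-lactamase ratio was read, CellTiter-Glo was added to the same wells and luminescence measured at 30 min; cells had been treated 16 h at 37 C with compounds, rat liver microsomes and NADPH (0.5 mg/mL final each).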

[7] = p53 small molecule agonists, cell-based qHTS assay: qHTS cell viability counter screen (AID 1963581); also: nearly all actives have a fitted effect of over 45% in size; also: potency is read from the fitted curve at half-maximal effect
In short: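 Multiplexed with the reporter read, a CellTiter-Glo step (30 min, room temperature) gauges ATP-based viability of HCT-116 p53RE-bla cells after 16 h compound incubation at 37 C.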

[8] = biological target: 5-hydroxytryptamine receptor 2A (Homo sapiens) (UniProt P28223); test: 5-hydroxytryptamine receptor 2A (HTR2A) small molecule antagonists, cell-based qHTS assay (AID 1963586); also: nearly all actives have a fitted effect of over 45% in size; also: potency is read from the fitted curve at half-maximal effect
In short: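 CHO cells stably expressing human HTR2A were plated for 18 h at 37 C, then loaded with calcium dye for 1 h. Compounds were preincubated 5 min at room temperature before DOI (4 nM solution) was added. Kinetic fluorescence was read for 3 min.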

[9] = biological target: 5-hydroxytryptamine receptor 2A (Homo sapiens) (UniProt P28223); test: 5-hydroxytryptamine receptor 2A (HTR2A) small molecule agonists, cell-based qHTS assay (AID 1963587); also: nearly all actives have a fitted effect of over 30% in size; also: potency is read from the fitted curve at half-maximal effect
In short: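 CHO cells stably expressing human HTR2A, plated 18 h, loaded with calcium dye 1 h at 37 C. Agonist mode: compounds added and intracellular calcium fluorescence recorded kinetically for 2 min at 1 sec intervals.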

[10] = biological target: Muscarinic acetylcholine receptor M1 (Homo sapiens) (UniProt P11229); test: Cholinergic receptor muscarinic 1 (CHRM1) small molecule antagonists, cell-based qHTS assay (AID 1963588); also: nearly all actives have a fitted effect of over 40% in size; also: potency is read from the fitted curve at half-maximal effect
In short: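 Compounds were tested at 15 concentrations in three independent runs. Dye-loaded CHRM1-CHO cells were exposed 5 min at room temperature before stimulation by acetylcholine added at 50nM. Intracellular calcium was read kinetically on FDSS for 3 min.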

[11] = biological target: Muscarinic acetylcholine receptor M1 (Homo sapiens) (UniProt P11229); test: Cholinergic receptor muscarinic 1 (CHRM1) small molecule agonists, cell-based qHTS assay (AID 1963589); also: nearly all actives have a fitted effect of over 35% in size; also: potency is read from the fitted curve at half-maximal effect
In short: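 qHTS, 15-point titration, 3 independent runs: compounds pin-transferred onto dye-loaded CHRM1-CHO cells (human M1), calcium fluorescence followed every second to detect agonism.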

[12] = cAMP Responsive Elements (CRE) small molecule agonists, cell-based qHTS assay (AID 1963590)
In short: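 Quantitative HTS for CRE agonists: HEK 293T CRE-bla cells, overnight plating, 3 h compound incubation at 37 C/5% CO2, then 2 h room-temperature LiveBLAzer B/G FRET substrate loading.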

[13] = biological target: Beta-2 adrenergic receptor (Homo sapiens) (UniProt P07550); test: Adrenergic beta2 receptor (ADRB2) small molecule antagonists, cell-based qHTS assay (AID 1963592); also: series mostly up to about 92 µM; nearly all actives have a fitted effect of over 50% in size
In short: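 Assay format: CHO-ADRB2 cells, 18-20hr seeding at 37C/5% CO2, then compound plus 1nM isoproterenol agonist mix for 0.5hr RT. Homogeneous time-resolved fluorescence cAMP detection after 1hr, expressed as 665/615 nm ratio.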

[14] = biological target: D(2) dopamine receptor (Homo sapiens) (UniProt P14416); test: Dopamine D2 receptor (DRD2) small molecule agonists, cell-based qHTS assay (AID 1963594); also: nearly all actives have a fitted effect of over 35% in size
In short: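 HEK293 cells stably expressing human DRD2, pre-treated with PDE inhibitor Ro20-1724 (0.1 mM final) and compound 10 min at room temperature, then stimulated with NKH477 (200nM […]) for 30 min. cAMP read by HTRF (665/620 nm).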

[15] = biological target: D(2) dopamine receptor (Homo sapiens) (UniProt P14416); test: Dopamine D2 receptor (DRD2) small molecule antagonists, cell-based qHTS assay (AID 1963595; active = well fitted inhibition curve with a large enough effect in the signal ratio in the repeat runs, with a control signal flat; the % refers to the signal ratio)
In short: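 Stable D2 receptor HEK293 line, 24 h after seeding. Compound preincubated 10 min, then quinpirole (12 nM) with forskolin analogue NKH477 (200 nM), 30 min, room temperature. Detection by time-resolved FRET of cAMP.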

[16] = cAMP Responsive Elements (CRE) small molecule antagonists, cell-based qHTS assay (AID 1963591; active = well fitted inhibition curve with a large enough effect in the signal ratio in the repeat runs, not every such curve was filed as active; the % refers to the signal ratio)
In short: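 Fluorescence intensity from cleaved LiveBLAzer B/G substrate (2 h, room temperature) quantified CRE-bla activity in HEK 293T cells exposed 3 h to compound with 0.25 uM final NKH477.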

[17] = biological target: Beta-2 adrenergic receptor (Homo sapiens) (UniProt P07550); test: Adrenergic beta2 receptor (ADRB2) small molecule agonists, cell-based qHTS assay (AID 1963593);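 also: CHO cells stably overexpressing human ADRB2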
In short: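 CHO cells stably over-expressing ADRB2 were plated overnight at 37C, then dosed with compounds plus a stimulation mix containing 100uM IBMX and 25uM Ro-20-1724 for 0.5hr at room temperature. cAMP was measured by HTRF competition, 1hr.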

[18] = p53 small molecule agonists, cell-based qHTS assay (AID 1963582; active = well fitted activation curve with a large enough effect in the signal ratio in the repeat runs, not every such curve was filed as active; the % refers to the signal ratio)
In short: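 Beta-lactamase reporter cells (p53RE-bla) treated with compounds for 16 h at 37 C; FRET substrate, 2 h, room temperature; fluorescence intensity.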

Measured: Potency

Chain of Gonadotropin-releasing hormone receptor (Homo sapiens) (P30968 whole entry, looked up): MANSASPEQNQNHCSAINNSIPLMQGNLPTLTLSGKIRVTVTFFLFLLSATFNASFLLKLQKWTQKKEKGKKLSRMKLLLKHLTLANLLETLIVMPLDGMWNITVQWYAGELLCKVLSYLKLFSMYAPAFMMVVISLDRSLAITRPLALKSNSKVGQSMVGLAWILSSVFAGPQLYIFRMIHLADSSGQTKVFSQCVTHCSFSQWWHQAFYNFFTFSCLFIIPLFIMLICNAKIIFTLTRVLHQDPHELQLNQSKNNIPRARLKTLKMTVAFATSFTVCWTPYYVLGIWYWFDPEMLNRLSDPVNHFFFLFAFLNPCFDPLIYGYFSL
Chain of Muscarinic acetylcholine receptor M1 (Homo sapiens) (P11229 whole entry, looked up): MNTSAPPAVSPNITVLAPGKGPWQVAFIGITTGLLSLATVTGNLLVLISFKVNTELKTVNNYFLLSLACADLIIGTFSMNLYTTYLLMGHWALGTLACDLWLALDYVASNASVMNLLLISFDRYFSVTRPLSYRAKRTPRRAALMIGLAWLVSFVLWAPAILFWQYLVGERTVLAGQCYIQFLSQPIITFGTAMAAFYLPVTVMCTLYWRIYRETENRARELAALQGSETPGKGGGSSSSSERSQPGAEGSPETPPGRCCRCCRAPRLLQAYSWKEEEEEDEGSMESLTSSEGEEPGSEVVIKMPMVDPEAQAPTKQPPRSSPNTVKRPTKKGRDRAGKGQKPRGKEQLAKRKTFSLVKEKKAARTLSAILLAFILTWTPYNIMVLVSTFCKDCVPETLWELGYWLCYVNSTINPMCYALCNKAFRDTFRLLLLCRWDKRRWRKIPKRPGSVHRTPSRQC
Chain of Beta-2 adrenergic receptor (Homo sapiens) (P07550 whole entry, looked up): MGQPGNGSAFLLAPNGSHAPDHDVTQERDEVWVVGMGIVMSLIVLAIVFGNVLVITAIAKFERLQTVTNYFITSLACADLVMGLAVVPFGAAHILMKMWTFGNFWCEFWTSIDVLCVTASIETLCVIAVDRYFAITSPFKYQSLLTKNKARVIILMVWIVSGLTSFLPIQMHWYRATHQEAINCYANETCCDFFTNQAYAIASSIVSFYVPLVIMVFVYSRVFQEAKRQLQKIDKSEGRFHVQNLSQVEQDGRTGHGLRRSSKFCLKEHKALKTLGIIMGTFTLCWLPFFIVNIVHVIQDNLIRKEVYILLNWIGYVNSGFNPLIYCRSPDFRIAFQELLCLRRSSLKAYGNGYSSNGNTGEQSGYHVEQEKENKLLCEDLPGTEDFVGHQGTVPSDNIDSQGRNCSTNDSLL
Chain of KiSS-1 receptor (Homo sapiens) (Q969F8 whole entry, looked up): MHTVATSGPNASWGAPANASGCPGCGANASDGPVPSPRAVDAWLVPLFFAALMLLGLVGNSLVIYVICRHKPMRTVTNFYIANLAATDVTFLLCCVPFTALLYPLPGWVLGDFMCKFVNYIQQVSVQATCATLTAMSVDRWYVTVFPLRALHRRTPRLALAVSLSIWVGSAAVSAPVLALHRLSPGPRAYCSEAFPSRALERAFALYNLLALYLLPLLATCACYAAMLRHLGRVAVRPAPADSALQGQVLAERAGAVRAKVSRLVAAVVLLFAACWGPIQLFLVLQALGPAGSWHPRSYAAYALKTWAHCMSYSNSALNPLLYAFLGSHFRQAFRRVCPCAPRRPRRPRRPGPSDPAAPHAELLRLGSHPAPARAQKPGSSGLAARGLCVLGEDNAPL
Chain of 5-hydroxytryptamine receptor 2A (Homo sapiens) (P28223 whole entry, looked up): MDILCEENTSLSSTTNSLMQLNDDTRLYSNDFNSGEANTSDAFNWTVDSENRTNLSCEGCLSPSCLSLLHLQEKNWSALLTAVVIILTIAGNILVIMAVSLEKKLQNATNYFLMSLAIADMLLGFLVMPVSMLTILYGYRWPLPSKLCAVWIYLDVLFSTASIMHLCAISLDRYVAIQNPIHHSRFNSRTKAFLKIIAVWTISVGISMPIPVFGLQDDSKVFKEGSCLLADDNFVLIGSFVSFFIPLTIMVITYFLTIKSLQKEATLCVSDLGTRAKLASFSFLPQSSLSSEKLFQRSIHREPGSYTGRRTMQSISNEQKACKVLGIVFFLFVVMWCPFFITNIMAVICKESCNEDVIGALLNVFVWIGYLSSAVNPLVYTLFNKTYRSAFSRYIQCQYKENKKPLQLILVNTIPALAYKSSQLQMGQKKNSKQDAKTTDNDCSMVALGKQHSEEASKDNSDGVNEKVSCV
Chain of D(2) dopamine receptor (Homo sapiens) (P14416 whole entry, looked up): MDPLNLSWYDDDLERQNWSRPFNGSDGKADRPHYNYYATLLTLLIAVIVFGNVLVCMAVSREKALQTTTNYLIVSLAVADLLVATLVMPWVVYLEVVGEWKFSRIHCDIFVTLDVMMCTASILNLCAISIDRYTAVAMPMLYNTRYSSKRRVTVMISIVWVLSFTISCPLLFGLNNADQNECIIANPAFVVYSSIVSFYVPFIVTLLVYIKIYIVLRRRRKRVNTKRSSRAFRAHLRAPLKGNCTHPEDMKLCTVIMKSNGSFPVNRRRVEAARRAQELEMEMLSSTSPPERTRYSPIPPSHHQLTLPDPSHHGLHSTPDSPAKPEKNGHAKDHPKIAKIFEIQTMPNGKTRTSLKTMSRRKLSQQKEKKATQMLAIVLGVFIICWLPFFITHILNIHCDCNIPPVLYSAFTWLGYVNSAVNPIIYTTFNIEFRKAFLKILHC

O=C(O)[C@@H]1CSCN1
not listed: [16] | [17] | [18]
inactive: all other assays above

OCCOc1cccc(OCCO)c1
not listed: [8] | [17] | [18]
inactive: all other assays above

COc1ccc2nc(S(=O)Cc3ncc(C)c(OC)c3C)[nH]c2c1 (stereo unspecified)
inactive: [2] | [3] | [4] | [5] | [6] | [16] | [13] | [14] | [15]
active: [1] 67.8 µM and 26.6 µM

CC(C)COC(=O)COc1ccc(Cl)cc1Cl
not listed: [12] | [16] | [17] | [18]
inactive: all other assays above

Cc1ccc2c(c1)CCCN2
not listed: [6] | [10] | [12] | [14] | [16] | [18]
inactive: all other assays above

Cc1ncc(COP(=O)(O)O)c(C=O)c1O
not listed: [10] | [17] | [18]
inactive: all other assays above

CCCCCCCCCCCCCC(=O)OC
not listed: [8] | [14] | [17] | [18]
inactive: all other assays above

c1ccc2c(c1)-c1ccc3ccc4cccc5cc-2c1c3c45
active: [1] 13.3 µM | [2] 6.74 µM | [9] 10.7 µM
not listed: [12] | [16] | [17] | [18]
inactive: all other assays above

COC1=C(OC)C(=O)C(CCCCCCCCCCO)=C(C)C1=O
inactive: [2] | [3] | [4] | [5] | [6] | [16] | [13] | [17] | [15]
active: [1] 10.6 µM

CCN1CCN(C(=O)N[C@@H](C(=O)N[C@@H]2C(=O)N3[C@@H]2SC(C)(C)[C@H]3C(=O)O)c2ccccc2)C(=O)C1=O
not listed: [8] | [9] | [10] | [11] | [15] | [17] | [18]
inactive: all other assays above

CCCC(=O)OC[C@@H](OC(=O)CCC)[C@@H](OC(=O)CCC)[C@H](Cn1c2nc(=O)[nH]c(=O)c-2nc2cc(C)c(C)cc21)OC(=O)CCC
active: [2] 7.56 µM | [3] 16.9 µM | [4] 15.1 µM | [9] 23.9 µM | [11] 19 µM
inactive: [1] | [5] | [6] | [8] | [13] | [14] | [15]

CCCC(CC)CCCCCCCN (stereo unspecified)
active: [8] 24.2 µM | [9] 44.7 µM | [10] 4.84 µM
not listed: [13] | [17] | [18]
inactive: all other assays above

CCC(C)n1ncn(-c2ccc(N3CCN(c4ccc(OC[C@H]5CO[C@](Cn6cncn6)(c6ccc(Cl)cc6Cl)O5)cc4)CC3)cc2)c1=O (stereo partly specified)
not listed: [8] | [9] | [10] | [11]
inactive: all other assays above

C[C@H]1O[C@@H](O[C@H]2CC[C@@]3(C)[C@H](CC[C@@H]4[C@@H]3C[C@@H](O)[C@]3(C)[C@@H](C5=CC(=O)OC5)CC[C@]43O)C2)C[C@H](O)[C@@H]1O[C@H]1C[C@H](O)[C@H](O[C@H]2C[C@H](O)[C@H](O[C@@H]3O[C@H](CO)[C@@H](O)[C@H](O)[C@H]3O)[C@@H](C)O2)[C@@H](C)O1
active: [1] 0.531 µM | [7] 0.251 µM
not listed: [6] | [12] | [14] | [16] | [18]
inactive: all other assays above

Nc1ccc2c3c(cccc13)-c1ccccc1-2
inactive: [1] | [5] | [6] | [8] | [10] | [13] | [14]
active: [2] 35.1 µM | [3] 55.5 µM | [4] 39.3 µM | [9] 24.8 µM | [11] 49.5 µM
